Here are results for 45 sequences from the supplement of paper PMC11417369.

± gives the standard deviation of the averaged measurements. Over roughly 25,000 sequences, “ln(normalized median fluorescence intensity)” has its median near 10; the highest 2% begin near 12. The sample holds the highest values, similar sequences and a random draw of the others, so the mix is not that of the screen.

The assay has as its system PfAP2-G AP2 domain (GST-tagged). The assay is described as follows: gcPBM binding intensity (ln(normalized median fluorescence intensity)); higher = stronger DNA binding. The method, boiled down:
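An Agilent 4 × 180k array of primer-extended double-stranded 36-bp intergenic genomic probes, with negative controls, was incubated for 1 h with GST-tagged P. falciparum DNA-binding domains expressed in E. coli. Alexa488 anti-GST antibody detected bound protein, scanned at 488 nm. Binding intensity is the highest Masliner-normalised natural-log median intensity across replicate spots of either probe orientation.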
“TTATTAAATATGTACACACGTACATTTTATAAATGA [CACACA_site2387]”: the “gcPBM binding intensity (ln)” value is 11.7 ± 1.1.

For the sequence “TAAAAATATTTTCATTGTACATATATATAAATATAT [XGTACX_site1123]”, the “gcPBM binding intensity (ln)” value worked out at 10.9 ± 0.61.

For the sequence “AAATAGTTAAAAAGGCGTACACATAAATAAATAAAT [XGTACX_site2096]”, the “gcPBM binding intensity (ln)” value amounted to 11.7 ± 0.81.

As to “GTATAACTTTTGCGCGTACACACATTTATCCTCTTT [CACACA_site208]”, the “gcPBM binding intensity (ln)” value was 11.7 ± 0.86.

“TTTCGATTATGTTTTTGTACGCAATATATTAATTCT [XGTACX_site3634]”: the “gcPBM binding intensity (ln)” value turned out to be 11.5 ± 1.

With “TTATACATATTTATATGTACGTAATATAATATTAAT [XGTACX_site6520]”, the “gcPBM binding intensity (ln)” value was determined as 11.3 ± 0.91.

Regarding “AGTATAACTTTTGCGCGTACACACATTTATCCTCTT [XGTACX_site429]”, the “gcPBM binding intensity (ln)” value came to 11.6 ± 0.72.

For the sequence “ATATATTTATATAGGTGTACATATTTTGCTATTCAA [XGTACX_site5199]”, the “gcPBM binding intensity (ln)” value came to 11.6 ± 0.77.

As to “GGATAAGAAAAGAAGTGTACATATATATATATATAT [XGTACX_site8290]”, the “gcPBM binding intensity (ln)” value came out at 11.2 ± 0.68.

Take “CCCATATTATAGGTGTGTACATAAAAGTATATATAA [XGTACX_site3629]”: the “gcPBM binding intensity (ln)” value came out at 11.6 ± 0.95.

For the sequence “TATATACACATATATAAACACACAAAAAAAAAAAAA [CACACA_site8626]”, the “gcPBM binding intensity (ln)” value amounted to 9.89 ± 0.48.

As for “TGTAAATAATATAATAGTACGCATATTTTTATTGAA [XGTACX_site284]”, the “gcPBM binding intensity (ln)” value amounted to 11.4 ± 0.78.

Regarding “TTATGCATAAAAGGTGGTACTCCGTATATACATTCT [XGTACX_site4354]”, the “gcPBM binding intensity (ln)” value stood at 11.4 ± 0.65.

“GAATTTCGATATATGTGTACGCATTTGTATTATAGG [XGTACX_site6332]”: the “gcPBM binding intensity (ln)” value came out at 11.7 ± 1.1.

Take “TAGTAATATATATTTTGTACATAAAATAATATATAA [XGTACX_site7971]”: the “gcPBM binding intensity (ln)” value was 10.9 ± 0.59.

In the case of “GAAAACAAATATGTAGCACACATTCACATAATATAT [CACACA_site8731]”, the “gcPBM binding intensity (ln)” value worked out at 9.97 ± 0.014.

Consider “ATAGAATAATATTGTAGTACTAAAAATATTCATTTT [XGTACX_site6447]”, for which the “gcPBM binding intensity (ln)” value is 11.4 ± 0.92.

Regarding “TAAAAAAAAAAATGAACATGCAACAATTGTGATGAA [TGCATGCA_site332]”, the “gcPBM binding intensity (ln)” value worked out at 9.74 ± 0.32.

Turning to “ATATGTATATTTTTTTGTACGTATTTATGTGTGTGT [XGTACX_site2093]”, the “gcPBM binding intensity (ln)” value was 11.4 ± 0.84.

Consider “TTTTCTAAATAAATAGTGCATTTATTATATATACAT [GTGCAC_site9766]”, for which the “gcPBM binding intensity (ln)” value worked out at 9.97 ± 0.13.

For the sequence “TGATAACCTCACAAATGTACGTACGGGGCTAGCATT [XGTACX_site4157]”, the “gcPBM binding intensity (ln)” value worked out at 11.4 ± 0.78.

As to “TTTCTTACAACAACAACAAAAAAAAATAAATAAAAT [GTGCAC_negctrl_site711]”, the “gcPBM binding intensity (ln)” value was found to be 9.91 ± 0.16.

For “GTATATGAATGTTCATGTACATAATAAAATATATAA [XGTACX_site250]”, the “gcPBM binding intensity (ln)” value is 11 ± 0.56.

Regarding “TTTTTTTTTTCTTTTTTTTATTATATTAACGGAATT [GTGCAC_negctrl_site104]”, the “gcPBM binding intensity (ln)” value came out at 9.82 ± 0.17.

In the case of “TAATATATTAATTTTTGTACTTAATTATATGTTTTT [XGTACX_site5654]”, the “gcPBM binding intensity (ln)” value turned out to be 10.9 ± 0.63.

For the sequence “TTTAAACCTTAATATTGTACGCAAAAAAAAAAAGAA [XGTACX_site3757]”, the “gcPBM binding intensity (ln)” value was found to be 11.6 ± 1.

For “TATTAAAAGGTGAGTACACACATATATGTGTATATA [CACACA_site7070]”, the “gcPBM binding intensity (ln)” value amounted to 11.4 ± 0.83.

“AGGCACAAAATTAAATGTACATATATATATATATAT [XGTACX_site3323]”: the “gcPBM binding intensity (ln)” value amounted to 11 ± 0.6.

For “ATAATTATATATTTATGTACGCATAAATATTTATAT [XGTACX_site5765]”, the “gcPBM binding intensity (ln)” value was determined as 11.5 ± 1.2.

Take “TTTCATTTAGCTTTTACACACTATATATTATTGATT [CACACA_site16]”: the “gcPBM binding intensity (ln)” value turned out to be 9.82 ± 0.11.

Regarding “AAATTACTTTCACAGTGTACTTGGAAAAAAAAAAGA [XGTACX_site1046]”, the “gcPBM binding intensity (ln)” value came out at 11.3 ± 0.8.

As for “TAACACCAAACTAAATGTACACACATACATAAATAT [XGTACX_site2201]”, the “gcPBM binding intensity (ln)” value turned out to be 11.2 ± 0.79.

For the sequence “ATGTATATATATTTGTGTACATATTTAGGAAATAAA [XGTACX_site2904]”, the “gcPBM binding intensity (ln)” value worked out at 11.6 ± 1.

Turning to “TTTTTTTCTTTTTGAGGTACGCATTATTTTATTTGT [XGTACX_site6996]”, the “gcPBM binding intensity (ln)” value came out at 11.3 ± 0.79.

Turning to “TACACATACAGACATACACACATACACATATACACA [CACACA_site6918]”, the “gcPBM binding intensity (ln)” value was 10.2 ± 0.23.

For “TTAATCTTTCCTACATGTACACACAGAAAAAAAAAA [XGTACX_site5213]”, the “gcPBM binding intensity (ln)” value turned out to be 11.5 ± 1.

Consider “AAATATATATATATATATATATATATATATATATAT [CACACA_negctrl_site677]”, for which the “gcPBM binding intensity (ln)” value is 10 ± 1.

Turning to “AATATTTTTAATTAATGTACATATTTATTATATAAA [XGTACX_site5112]”, the “gcPBM binding intensity (ln)” value was found to be 11.2 ± 0.76.

Take “AAAATCTAGGTATTTATACACACTAATATAATATAC [CACACA_site8108]”: the “gcPBM binding intensity (ln)” value was 10.2 ± 0.28.

For the sequence “CTTTTTTTTTAAAAATGTACACATTTTTGAAAATAC [XGTACX_site3127]”, the “gcPBM binding intensity (ln)” value was 11.4 ± 0.84.

Consider “ATATTTATATTTTCATGTACGTATTTTTATATATAT [XGTACX_site8478]”, for which the “gcPBM binding intensity (ln)” value is 11.6 ± 0.96.

Take “ATATATACATATATATGTACGTATATTTTTATTTCT [XGTACX_site6198]”: the “gcPBM binding intensity (ln)” value was found to be 11.6 ± 1.1.

As for “AAAGACAAAAGGAATTGTACATAATATATAAAATAT [XGTACX_site2923]”, the “gcPBM binding intensity (ln)” value was 10.8 ± 0.54.

As to “CCCACGTATATTTTGTGTACATAAATAAATAAATAA [XGTACX_site4046]”, the “gcPBM binding intensity (ln)” value worked out at 11.6 ± 0.86.

“ATAATATATTTTTGTAGTACACTTCTGGTAATATCG [XGTACX_site2402]”: the “gcPBM binding intensity (ln)” value amounted to 11.7 ± 1.
